Measured values reported in PubChem BioAssay AID489008 (National Center for Advancing Translational Sciences (NCATS), 2010).
Inconclusive results are not listed. Active and inactive are the calls of the source. Calls follow the shape of the dose curve; as a rule, active = well fitted inhibition curve with a large enough effect; inconclusive = small, poorly fitted or top-dose-only effect; inactive = flat fitted curve, though single readings scatter.

These molecules were tested against Ferritin light chain (Equus caballus) (UniProt P02791) (assay: Confirmation Assay for Identification of Novel General Anesthetics). Conditions: apoferritin 1-aminoanthracene fluorescence displacement.
Sequence of Ferritin light chain (Equus caballus) (P02791 2-175 limits assumed): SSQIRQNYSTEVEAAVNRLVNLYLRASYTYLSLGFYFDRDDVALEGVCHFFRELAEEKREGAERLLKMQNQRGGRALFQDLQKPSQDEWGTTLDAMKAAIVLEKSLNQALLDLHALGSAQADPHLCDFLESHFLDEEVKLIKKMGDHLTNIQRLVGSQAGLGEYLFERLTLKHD
How it was run: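 Competitive displacement of profluorescent 1-aminoanthracene from 10 uM horse-spleen apoferritin in 50% saturated 1-AMA/PBS; 10 min RT, fluorescence Ex 380/Em 535. Normalized to free 1-AMA and complex; four-parameter Hill fit.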
Also: nearly all actives have a fitted effect of over 40% in size.
Potency is read from the fitted curve at half-maximal effect.

Potency, active:
Cc1ccc(C(=S)N2CCCCCC2)cc1 28.2 µM, O=C1NC2(CCCCCC2)Oc2ccccc21 20 µM, CC1CCN(c2nc(-c3ccncc3)nc3ccccc23)CC1 39.8 µM, CC1Cc2ccccc2N1C(=O)COC(=O)c1cccnc1Cl (stereo not drawn) 15.8 µM, CN(CC(=O)Nc1ccccc1Cl)C1CCCCC1 15.8 µM, Cc1ccc(S(=O)(=O)NCCC2=CCCCC2)cc1C(N)=O 7.08 µM, O=C(COC(=O)CC1CC2CCC1C2)NC(=O)NCc1ccco1 (stereo not drawn) 22.4 µM, COc1cccc(C(=O)COC(=O)CCC(=O)c2ccccc2)c1 7.94 µM, O=C(Cn1nc(-c2ccccc2)ccc1=O)NCc1ccc(F)cc1 6.31 µM, Cc1ccc(C2=NN(CC(=O)NC(C)c3ccccc3)C(=O)CC2)cc1 (stereo not drawn) 31.6 µM, Cc1cc(N2CC(C(=O)Nc3nccs3)CC2=O)ccc1C(C)C (stereo not drawn) 14.1 µM, Cc1ccc(CNC(=O)c2nnn(-c3cccc(C)c3)c2N)cc1 17.8 µM, Cc1csc(SCC(=O)NC23CC4CC(CC(C4)C2)C3)n1 15.8 µM, CCCNC(=O)OCCC12CC3CC(CC(C3)C1)C2 7.08 µM, NC(=O)Nc1ccc(Oc2ncc(C(F)(F)F)cc2Cl)cc1 7.08 µM, Cc1ccc(NC(=O)C2COc3ccccc3O2)cc1C (stereo not drawn) 17.8 µM, COc1ccccc1CC(=O)N1CCCc2ccccc21 31.6 µM, O=C(CSC(=S)N1CCCCC1)c1ccccc1 15.8 µM, O=C(Nc1nccs1)c1csc2c1CCCC2 8.91 µM, O=C(COc1ccc(F)c(Cl)c1)N1CCCCCCC1 35.5 µM, Cc1csc(OCC(=O)Nc2ccc(C)c(C)c2)n1 17.8 µM, N#Cc1ccc(NC(=O)COC(=O)CNC(=O)C2CCCCC2)cc1 15.8 µM, O=S(=O)(NCCc1ccccc1)c1ccc(Br)s1 31.6 µM, O=C(Cn1sc2ccccc2c1=O)NC12CC3CC(CC(C3)C1)C2 15.8 µM, c1ccc(CCNc2nc3ccccc3s2)cc1 10 µM, CCc1c(O)nc(SC2CC(=O)N(c3ccccc3)C2=O)[nH]c1=O (stereo not drawn) 31.6 µM, O=C(COC(=O)CC1CC2CCC1C2)Nc1ccc(F)cc1 (stereo not drawn) 20 µM, Cc1ccc(O)c(NC(=O)CCC2CCCCC2)c1 7.94 µM, O=C1CCCc2ccccc2N1Cc1ccccc1Cl 15.8 µM, Cc1ccc(NC(=O)N2CCCCCC2)cc1C 6.31 µM, O=C(CSCCO)Nc1ccc(C2CCCCC2)cc1 20 µM, CC1CCCC(C)N1C(=O)COc1ccccc1F (stereo not drawn) 17.8 µM, COc1ccc(C2=Nn3c(nnc3-c3ccc(OC)cc3)SC2)cc1 22.4 µM, Cc1ccc(NCc2cccnc2)c(Br)c1 8.91 µM, O=C(COC(=O)c1cccs1)NCC1CCCCC1 20 µM, CC1CCCN(C(=O)COc2ccc(Nc3ccccc3)cc2)C1 (stereo not drawn) 25.1 µM, CC(=O)Nc1ccc(NCc2ccc(C)s2)cc1 17.8 µM, Cc1cc(C)cc(OCc2nnc(SCC(=O)OC(C)C)o2)c1 12.6 µM
